Test results reported in ChEMBL document CHEMBL5606460, “ASAP - DENV-2 NS2B-NS3 protease fluorescence single point” (2024).
Hit rate of the full screen: of about 2,000 compounds, about 110 (5.5%) showed an effect of 50% or more. For the sample, strong results were picked, then their nearest neighbours and some compounds at random.

Target: Genome polyprotein (dengue virus type 2) (UniProt P29990)
[1] = Thailand/16681/1984, Concentration 25.0 uM, Number of replicates 1.0

Work on `Cc1cc(CO)c2cccc(NC(=O)[C@@H]3CC(=O)CCN3)c2n1` yielded an inhibition (Thailand/16681/1984, Concentration 49.95 uM, Number of replicates 2.0, Standard deviation 1.684279261738791 %) of 1.29% and an inhibition (Thailand/16681/1984, Concentration 99.9 uM, Number of replicates 2.0, Standard deviation 1.6842793565692 %) of -1.57%.

Work on `CN(CCc1ccccc1F)C(=O)C1CCN(c2ccc(C=O)cc2)CC1` yielded an inhibition [1] of 13.4%.

`O=Cc1ccc(N2CCC(C(=O)Nc3ccc([N+](=O)[O-])c4ccccc34)CC2)cc1` showed an inhibition [1] of 13.5%.

With `CN(Cc1nc2ccsc2c(=O)[nH]1)C(=O)C1CCN(c2ccc(C=O)cc2)CC1` the inhibition [1] was 11.8%.

`O=Cc1ccc(N2CCC(C(=O)N[C@H](c3ccccc3)C(F)(F)F)CC2)cc1` gave an inhibition [1] of 13.1%.

`Cc1cc(CO)c2cccc(CC(=O)Nc3cc(C)[nH]n3)c2n1` was tested, and the inhibition (Thailand/16681/1984, Concentration 49.95 uM, Number of replicates 2.0, Standard deviation 0.6660500187655393 %) was 4.74% and the inhibition (Thailand/16681/1984, Concentration 99.9 uM, Number of replicates 2.0, Standard deviation 2.9944546877986085 %) was 12.6%.

With `Cc1cc(CO)c2cccc(CC(=O)Nc3cc(C)on3)c2n1` the inhibition (Thailand/16681/1984, Concentration 49.95 uM, Number of replicates 2.0, Standard deviation 0.056769444720657654 %) was 98.7% and the inhibition (Thailand/16681/1984, Concentration 99.9 uM, Number of replicates 2.0, Standard deviation 0.01177144620169866 %) was 99.4%.

For `Cc1cc(CO)c2cccc(Cc3cccc(C(=O)Nc4cc(C)on4)c3)c2n1`, the inhibition (Thailand/16681/1984, Concentration 49.95 uM, Number of replicates 2.0, Standard deviation 1.544383261062021 %) was 29.6% and the inhibition (Thailand/16681/1984, Concentration 99.9 uM, Number of replicates 2.0, Standard deviation 16.942938692438737 %) was 63.9%.

In the case of `Cc1cc(CO)c2cccc(CC(=O)NCc3c(C)noc3C)c2n1`, the inhibition (Thailand/16681/1984, Concentration 49.95 uM, Number of replicates 2.0, Standard deviation 0.8979901952671747 %) is reported as -6.95% and the inhibition (Thailand/16681/1984, Concentration 99.9 uM, Number of replicates 2.0, Standard deviation 0.7380557178102791 %) is reported as -7.49%.

In the case of `Cc1cc(CO)c2cccc(Cc3ccccc3C(=O)Nc3cc(C)on3)c2n1`, the inhibition (Thailand/16681/1984, Concentration 49.95 uM, Number of replicates 2.0, Standard deviation 1.5788782649320652 %) is reported as 8.61% and the inhibition (Thailand/16681/1984, Concentration 99.9 uM, Number of replicates 2.0, Standard deviation 0.4297535440018178 %) is reported as 25.7%.

`Cc1cc(CO)c2cccc(Cc3cccc(C(=O)Nc4cc(C)[nH]n4)c3)c2n1` showed an inhibition (Thailand/16681/1984, Concentration 49.95 uM, Number of replicates 2.0, Standard deviation 1.9137700846759278 %) of 0.711% and an inhibition (Thailand/16681/1984, Concentration 99.9 uM, Number of replicates 2.0, Standard deviation 1.69961162141419 %) of 3.33%.

`COc1ccc(-c2cc(NC(=O)C3CCN(c4ccc(C=O)cc4)CC3)[nH]n2)cc1` was tested, and the inhibition [1] was 0.343%.

`c1cnc2c(C3CCN(Cc4cscn4)CC3)c[nH]c2c1` gave an inhibition (Thailand/16681/1984, Concentration 49.5 uM, Number of replicates 2.0, Standard deviation 1.714470745737797 %) of -3.42%, an inhibition (Thailand/16681/1984, Concentration 99.01 uM, Number of replicates 2.0, Standard deviation 2.482934234636928 %) of -3.54% and an inhibition (Thailand/16681/1984, Concentration 198.0 uM, Number of replicates 2.0, Standard deviation 1.6201369950511377 %) of -3.14%.

Compound `C[C@@H](Cc1ccc(O)cc1)NC(=O)C1CCN(c2ccc(C=O)cc2)CC1` has an inhibition [1] of 12.7%.

Compound `Cc1cc(CO)c2cccc(CC(=O)N3CC4(CCCOC4)C3)c2n1` has an inhibition (Thailand/16681/1984, Concentration 49.95 uM, Number of replicates 2.0, Standard deviation 0.772673116128399 %) of -6.59% and an inhibition (Thailand/16681/1984, Concentration 99.9 uM, Number of replicates 2.0, Standard deviation 1.1105448445025274 %) of -6.27%.

Compound `CC(C)(CO)NC(=O)c1cc(Cl)cc(NC(=O)c2cc(-c3ccc(Cl)cc3)n[nH]2)c1` has an inhibition (Thailand/16681/1984, Concentration 49.5 uM, Number of replicates 2.0, Standard deviation 0.12694171370832513 %) of 1.06%, an inhibition (Thailand/16681/1984, Concentration 99.01 uM, Number of replicates 2.0, Standard deviation 0.3683389265193805 %) of 1.45% and an inhibition (Thailand/16681/1984, Concentration 198.0 uM, Number of replicates 2.0, Standard deviation 0.21850629000727306 %) of 2.52%.

In the case of `Cc1cc(CO)c2cccc(C[C@H](NC(=O)C(=O)c3ccco3)C(=O)O)c2n1`, the inhibition (Thailand/16681/1984, Concentration 49.95 uM, Number of replicates 2.0, Standard deviation 2.1984135254678594 %) is reported as 1.13% and the inhibition (Thailand/16681/1984, Concentration 99.9 uM, Number of replicates 2.0, Standard deviation 0.8113996635889369 %) is reported as 5.56%.

`c1ccc2c(CN3CCC(c4c[nH]c5cccnc45)CC3)n[nH]c2c1` gave an inhibition (Thailand/16681/1984, Concentration 49.5 uM, Number of replicates 2.0, Standard deviation 0.8795107409501791 %) of 2.18%, an inhibition (Thailand/16681/1984, Concentration 99.01 uM, Number of replicates 2.0, Standard deviation 0.8626664157680123 %) of 3.05% and an inhibition (Thailand/16681/1984, Concentration 198.0 uM, Number of replicates 2.0, Standard deviation 1.2603111418750788 %) of 5.34%.

`Cc1cc(CO)c2cccc(C[C@H](NC(=O)C[C@H]3CCCN3)C(=O)O)c2n1` gave an inhibition (Thailand/16681/1984, Concentration 49.95 uM, Number of replicates 2.0, Standard deviation 0.0013512279632592627 %) of 3.5% and an inhibition (Thailand/16681/1984, Concentration 99.9 uM, Number of replicates 2.0, Standard deviation 1.378906641613337 %) of 9%.

Compound `Cc1cnccc1NC(=O)c1cc(C2CCC2)n(C)c1C` has an inhibition (Thailand/16681/1984, Concentration 49.5 uM, Number of replicates 2.0, Standard deviation 0.7067686370209446 %) of 0.618%, an inhibition (Thailand/16681/1984, Concentration 99.01 uM, Number of replicates 2.0, Standard deviation 0.7459418989288495 %) of 1.95% and an inhibition (Thailand/16681/1984, Concentration 198.0 uM, Number of replicates 2.0, Standard deviation 0.11875700646175207 %) of 4.33%.

`CC(C)NC(=O)[C@H](Nc1ccc2c(c1)CNC2)c1cc(Cl)cc2[nH]c(-c3ccccc3)nc12` showed an inhibition (Thailand/16681/1984, Concentration 99.5 uM, Number of replicates 2.0, Standard deviation 1.6408381783405366 %) of 91.5% and an inhibition (Thailand/16681/1984, Concentration 295.6 uM, Number of replicates 2.0, Standard deviation 0.018514941963441705 %) of 97.4%.

`N#Cc1cccc(-c2nc3c(C(=O)Nc4cccnc4)cc(Cl)cc3[nH]2)c1` gave an inhibition (Thailand/16681/1984, Concentration 99.5 uM, Number of replicates 2.0, Standard deviation 0.04165727071859149 %) of 7.45% and an inhibition (Thailand/16681/1984, Concentration 295.6 uM, Number of replicates 2.0, Standard deviation 4.418006643102565 %) of 20.3%.

`N#Cc1cccc(-c2nc3c(C(=O)Nc4ccncc4)cc(Cl)cc3[nH]2)c1` gave an inhibition (Thailand/16681/1984, Concentration 99.5 uM, Number of replicates 2.0, Standard deviation 0.8007493235576281 %) of 6.92% and an inhibition (Thailand/16681/1984, Concentration 295.6 uM, Number of replicates 2.0, Standard deviation 3.318711635404566 %) of 36.2%.

`CCc1ccc(-c2ccccc2C(=O)Nc2cnn(C)c2)c(F)c1` gave an inhibition (Thailand/16681/1984, Concentration 49.5 uM, Number of replicates 2.0, Standard deviation 0.8455770066617545 %) of -0.985%, an inhibition (Thailand/16681/1984, Concentration 99.01 uM, Number of replicates 2.0, Standard deviation 1.2261793384720772 %) of -0.538% and an inhibition (Thailand/16681/1984, Concentration 198.0 uM, Number of replicates 2.0, Standard deviation 2.01798052784263 %) of 0.736%.

With `N#Cc1cccc(-c2nc3c(C(=O)Nc4ccccc4)cc(Cl)cc3[nH]2)c1` the inhibition (Thailand/16681/1984, Concentration 99.5 uM, Number of replicates 2.0, Standard deviation 7.963520922762683 %) was 14.4% and the inhibition (Thailand/16681/1984, Concentration 295.6 uM, Number of replicates 2.0, Standard deviation 58.7613445679075 %) was 56.6%.

With `N#Cc1cccc(-c2nc3c(C(=O)NCc4cccnc4)cc(Cl)cc3[nH]2)c1` the inhibition (Thailand/16681/1984, Concentration 99.5 uM, Number of replicates 2.0, Standard deviation 2.321247122631555 %) was 6.57% and the inhibition (Thailand/16681/1984, Concentration 295.6 uM, Number of replicates 2.0, Standard deviation 6.98688470817418 %) was 38.2%.

`CCc1ccc(-c2nc3c(C(=O)Nc4ccc5c(c4)CNC5)cc(Cl)cc3[nH]2)cc1` gave an inhibition (Thailand/16681/1984, Concentration 99.5 uM, Number of replicates 2.0, Standard deviation 0.07636874080258764 %) of 91.5% and an inhibition (Thailand/16681/1984, Concentration 295.6 uM, Number of replicates 2.0, Standard deviation 0.5542721932424032 %) of 83.9%.

`O=C(Nc1ccc2c(c1)CNC2)c1cc(Cl)cc2[nH]c(-c3cc(C4CC4)[nH]n3)nc12` gave an inhibition (Thailand/16681/1984, Concentration 99.5 uM, Number of replicates 2.0, Standard deviation 0.13306805316732315 %) of 94.6% and an inhibition (Thailand/16681/1984, Concentration 295.6 uM, Number of replicates 2.0, Standard deviation 0.23606011523727233 %) of 88.6%.

In the case of `N#Cc1cccc(-c2nc3c(C(=O)NCc4ccccc4)cc(Cl)cc3[nH]2)c1`, the inhibition (Thailand/16681/1984, Concentration 99.5 uM, Number of replicates 2.0, Standard deviation 0.16663009439873022 %) is reported as -4.99% and the inhibition (Thailand/16681/1984, Concentration 295.6 uM, Number of replicates 2.0, Standard deviation 26.28702583112172 %) is reported as 8.64%.
